PME-1 primary – blocks human protein phosphatase methylesterase 1; recombinant PME-1, FP-Rh probe fluorescence polarization; inhibition, % at 5.9 µM; 0.53% of 320,000 active;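 active means inhibition above the campaign mean of all compounds plus 3 SD, cut at about 26% in these data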;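 further: competitive labeling of PME-1 active site by serine hydrolase directed probe; 0% = PME-1 with DMSO and 100% = wells lacking PME-1 enzyme; inhibitors block probe labeling so polarization falls and inhibition rises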
Fam108B inh – blocks mouse Fam108B hydrolase in RBBP9 counter-screen; recombinant Fam108B, FP-Rh probe fluorescence polarization; inhibition, % at 9.51 µM; 0.33% of 300,000 active;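 active means inhibition above the screen mean inhibition plus 3 SD, computed separately per campaign, cut at about 18% in these data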;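 further: inhibitors lower polarization as less probe binds the enzyme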
PAD4 inh – inhibitors of human PAD4. inhibition, % at 6.36 µM. recombinant PAD4, RCA probe fluorescence polarization. 0.41% of 330,000 active. AID 485272. Q9UM07;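 active means percent inhibition above a cutoff equal to the mean of all tested compounds plus 3 SD, cut at about 15% in these data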;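 further: 0% = PAD4 with RCA probe and DMSO and 100% = probe without PAD4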
GSTO1 counter – GSTO1 inhibition, counter-screen for RBBP9 inhibitors | inhibition, % at 5.96 µM | P78417 | 1.1% of 300,000 active | recombinant GSTO1, activity-based probe fluorescence polarization;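 active means inhibition above the campaign mean inhibition plus 3 SD, cut at about 35% in these data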;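 further: 0% = GSTO1-1 with DMSO and 100% = wells lacking GSTO1-1 enzyme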
Target sequence (P78417 whole entry, looked up): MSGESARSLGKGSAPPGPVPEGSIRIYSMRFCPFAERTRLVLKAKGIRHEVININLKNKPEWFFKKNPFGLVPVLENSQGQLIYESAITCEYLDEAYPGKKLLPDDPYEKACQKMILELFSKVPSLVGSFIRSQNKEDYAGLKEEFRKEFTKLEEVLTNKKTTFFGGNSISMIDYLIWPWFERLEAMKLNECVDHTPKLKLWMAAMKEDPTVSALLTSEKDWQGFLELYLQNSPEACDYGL
pPAFAH FP inh – inhibitors of human plasma PAF acetylhydrolase (pPAFAH); Q13093; recombinant pPAFAH, FP-rhodamine probe fluorescence polarization; inhibition, % at 3.39 µM; 1.5% of 330,000 active;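 active means inhibition above the mean inhibition across the screen plus 3 SD, cut at about 25% in these data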;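 further: inhibitors block binding of the rhodamine activity-based probe so polarization drops; 0% = enzyme with DMSO and 100% = wells lacking pPAFAH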
PAD4 FP conf – PAD4 (human) inhibition, confirmed; shares compounds with PAD4 inh; recombinant PAD4, RCA probe fluorescence polarization; inhibition, % at 6.36 µM; 28% of 1,200 active;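 active means mean inhibition across replicates above the hit cutoff set by the earlier primary screen, cut at about 15% in these data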;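 further: inhibitors block active-site labeling by the probe so polarization falls; 0% = PAD4 with probe and DMSO and 100% = probe without PAD4 enzyme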
Numbers without * were called inactive; . = no result shown. Compounds with a hit are over-represented: about 2.3% of the library has one in this group of screens.

SMILES | PME-1 primary | Fam108B inh | PAD4 inh | GSTO1 counter | pPAFAH FP inh | PAD4 FP conf
COc1ccc(/C=N/NC(=O)c2cccc(Br)c2)cc1CSc1ccccn1 | -55.4 | -31.9 | -8.1 | -23.9 | -16.9 | .
Cc1ccc(C)c(OCc2cc(C(=O)N3CCN(c4ccccc4C)CC3C)no2)c1 (stereo unspecified) | -4.7 | 0.6 | 0.7 | 3.6 | 1.9 | .
Cc1nn2c(nc1=O)SCC(c1ccccc1)=N2 | -4.3 | -5.3 | 18.2* | 8.8 | -6.8 | -6.5
CCN1CC2=C(OC(N)=C(C#N)C2c2ccccc2)/C(=C\c2ccccc2)C1 (stereo unspecified) | 2.5 | -8.0 | 23.7* | 0.4 | 2.4 | 18.8*
C/C(=N\NC(=O)c1cc(-c2cccc([N+](=O)[O-])c2)n[nH]1)c1ccccc1O | -21.8 | -14.5 | -2.0 | 6.0 | 18.8 | .
Cc1ccc(C(C[N+](=O)[O-])c2c(C)[nH]n(-c3ccccc3)c2=O)cc1 (stereo unspecified) | 2.3 | 5.0 | 16.7* | 75.6* | 7.3 | -4.2
CC(C)C(=O)N(c1ccc2oc(=O)sc2c1)S(=O)(=O)c1ccccc1 | -5.2 | -2.1 | 23.7* | 17.6 | -6.6 | 2.8
COc1ccccc1C(=O)Nc1nc(-c2ccc(S(=O)(=O)N3CCOCC3)cc2)cs1 | -28.9 | -19.2 | 39.8* | -31.9 | -9.5 | 41.0*
Cc1ccccc1CN1C(=O)/C(=C\c2ccc(C(=O)NCCN3CCOCC3)cc2)Sc2ccccc21 | -10.7 | -13.3 | -0.9 | -127.8 | 20.7 | .
COc1ccc(C)cc1Nc1n[n+](C)c(-c2c3ccccc3cc3ccccc23)s1 | 1.3 | -4.2 | 51.1* | 7.5 | 7.5 | 9.8
CCOc1ccc(S(=O)(=O)N2CCCC(C(=O)NCc3ccncc3)C2)cc1 (stereo unspecified) | -3.6 | -1.0 | 5.6 | 8.9 | 1.8 | .
O=C1NN(c2ccccc2)C(=O)/C1=C/c1ccc(-c2ccc(C(=O)O)cc2)o1 | -4.2 | 9.9 | -1.4 | -13.7 | 19.8 | .
O=C(O)c1cc(-c2cccs2)nn1-c1cccc(Cl)c1 | 5.0 | 0.1 | -6.6 | 6.1 | 8.5 | .
CCOc1ccc(CNC(=O)Cn2nc(C)c3c(C)n(-c4ccc(C)cc4)nc3c2=O)cc1 | 2.9 | -3.3 | 3.1 | 7.5 | 10.0 | .
Cc1cc2cc(CNC(=O)COc3ccccc3)ccc2n1C | 8.5 | 8.8 | 32.5* | 3.5 | 17.1 | 5.9
COc1ccc(OC)c(S(=O)(=O)N(C(C)=O)c2ccc3oc(=O)sc3c2)c1 | -3.0 | -0.7 | 25.1* | 23.5 | 5.8 | 15.5*
O=C(N/N=C/c1ccc(-c2ccccc2Cl)o1)c1ccccc1 | -18.8 | -17.8 | -2.5 | 2.8 | 5.3 | .
CCCC(=O)N(c1ccc2oc(=O)sc2c1)S(=O)(=O)c1cccs1 | -2.2 | 0.9 | 15.7* | 15.4 | 10.2 | 17.8*
CC(/C=N/N1CCN(c2ccccc2)CC1)=C\c1ccco1 | -6.7 | 0.7 | 2.4 | 0.5 | 3.4 | .
N=C1C(c2ccccc2)=C(O)CN1c1cccc(S(N)(=O)=O)c1 | -4.8 | 1.8 | 0.7 | -1.7 | 6.1 | .
Cc1cc2cc(CN3C(=O)c4ccccc4C3=O)ccc2n1C | -10.5 | -0.6 | 15.6* | 2.7 | 2.3 | 7.1
O=C(CSC1=N/C(=C/c2ccco2)C(=O)N1c1ccc(OC(F)F)cc1)NC1CCS(=O)(=O)C1 (stereo unspecified) | -2.5 | 1.0 | -6.8 | -1.4 | 13.1 | .
Cc1cc(C)cc(NC(=S)/C(=C(\[O-])c2ccc(Cl)s2)[n+]2cccc(C)c2)c1 | -2.9 | -2.2 | 90.0* | -2.5 | 7.3 | -4.5
CCCC(=O)N(Cc1cc(=O)[nH]c2ccccc12)c1ccc(C)cc1 | 5.0 | -0.6 | 22.8* | -15.1 | 1.5 | 26.8*
COc1ccc(C(=O)O/N=C(\C)c2ccccc2)cc1 | 4.7 | -2.0 | 6.0 | 7.7 | 9.8 | .
SMILES | PME-1 primary | Fam108B inh | PAD4 inh | GSTO1 counter | pPAFAH FP inh | PAD4 FP conf
CC(=O)N(c1ccc2oc(=O)sc2c1)S(=O)(=O)c1ccccc1 | -5.5 | 1.2 | 17.7* | 28.2 | 4.2 | 14.3
COc1ccc(C(=O)Oc2ccc3oc(=O)sc3c2)cc1 | -2.2 | -0.1 | 48.2* | 30.6 | 14.8 | 11.8
CC(=O)c1ccc(Sc2nnnn2-c2ccccc2)c([N+](=O)[O-])c1 | 1.7 | 1.7 | 16.6* | 13.2 | -1.8 | 13.6
CC(=C/c1ccco1)/C=N/N1CCN(c2ccccc2)CC1 | 0.2 | 0.1 | 20.2* | 1.0 | 6.4 | -7.3
CC(NC(=O)C(c1ccccc1)c1ccccc1)C(=O)N1CCCCC1 (stereo unspecified) | 0.1 | 3.0 | -7.1 | 1.4 | 3.3 | .
O=C1C(C=Nc2ccccc2O)=C(O)c2ccccc21 | -33.4 | 7.6 | -7.7 | 6.2 | 1.8 | .

From PubChem
